CtBP-E1A inh: CtBP/E1A binding inhibition. AlphaScreen GST-E1A/His-CtBP binding, 1536-well; active compounds read low. activity change, % (test concentration not listed). 340,000 tested, 0.49% active; in the data active = activity change below about -65%; inconclusive = mostly about -30% to -63%
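Steps: dispense buffer (Tris pH 8.0, NaCl 300 mM, TCEP 1 mM, BSA, Tween 20); add 5X protein mix (GST-E1A, His-CtBP, 125 nM each); pin 23 nL compound; 2 h at 37 °C, dark; add 5X beads (50 ug/mL); 1 h; read.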
DT40 TDP1 no CPT: qHTS for Inhibitors of human tyrosyl-DNA phosphodiesterase 1 (TDP1): qHTS in cells in absence of CPT | DT40 Tdp1-/- hTDP1 cells, no CPT, ATP luminescence, 48 h | 420,000 tested, 15% active | Potency, µM (series often up to 46.2 µM), inactives show at the highest dose activity change, negative = growth inhibition, most hits filed as inhibitors | AID 686978, 2013; note: potency is the fitted concentration of half-maximal effect; nearly all actives have a fitted effect of over 55% in size
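Chicken DT40 Tdp1-/- cells stably complemented with human TDP1 were seeded at 400 cells/well with DMSO in place of 20 nM camptothecin. After compound pinning, cells grew at least 48 hr at 37 °C; viability read by CellTiter-Glo luminescence.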
IL1B secr inh: blocks inflammasome-driven IL-1 beta release; 360,000 tested, 4.7% active; AID 743279; THP-1 LPS/ATP IL-1B secretion, AlphaLISA, 16 h; active compounds read low; activity change, % at 57.5 µM; in the data active = activity change below about -50%; inconclusive = mostly about -30% to -49%
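Secreted IL-1B measured by AlphaLISA bead assay after 16 h compound exposure of THP-1 cells; compounds (final up to 57.5 uM) added 1 h before LPS (250 ng/mL) and ATP (1.25 mM) stimulation; lower signal means less secretion.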
TDP1 inh: inhibitors of human tyrosyl-DNA phosphodiesterase TDP1; AID 485290; recombinant TDP1, AlphaScreen DNA substrate cleavage; 350,000 tested, 0.28% active; Q9NUW8; Potency, µM (series often up to 130 µM), for the others: at the top dose activity change, negative = inhibition, most hits filed as inhibitors; note: potency is the fitted concentration of half-maximal effect; nearly all actives have a fitted effect of over 40% in size
Target sequence (Q9NUW8 whole entry, looked up): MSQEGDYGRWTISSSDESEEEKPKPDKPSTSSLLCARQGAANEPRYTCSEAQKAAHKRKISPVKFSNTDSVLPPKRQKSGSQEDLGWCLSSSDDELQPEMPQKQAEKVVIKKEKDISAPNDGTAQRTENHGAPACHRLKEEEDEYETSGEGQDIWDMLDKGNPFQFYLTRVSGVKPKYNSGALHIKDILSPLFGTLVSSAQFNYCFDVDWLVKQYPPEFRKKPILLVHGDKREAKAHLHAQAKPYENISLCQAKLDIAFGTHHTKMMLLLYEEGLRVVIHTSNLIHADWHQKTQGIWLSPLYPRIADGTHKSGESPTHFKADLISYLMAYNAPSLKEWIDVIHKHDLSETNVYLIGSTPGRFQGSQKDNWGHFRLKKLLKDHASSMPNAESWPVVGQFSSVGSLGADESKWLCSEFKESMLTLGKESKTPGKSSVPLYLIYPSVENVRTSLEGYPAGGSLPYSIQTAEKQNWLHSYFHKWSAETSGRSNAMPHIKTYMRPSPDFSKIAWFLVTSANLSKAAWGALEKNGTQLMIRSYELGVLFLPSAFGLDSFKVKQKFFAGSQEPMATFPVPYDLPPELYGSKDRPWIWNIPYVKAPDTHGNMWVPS
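Recombinant E. coli-expressed Tdp1 (1 nM) preincubated with compound 15 min at RT, then 5'-biotin/3'-phosphotyrosine-FITC DNA substrate (15 nM) added for 5 min. AlphaScreen beads (10 ug/ml) added, 10 min RT; tyrosine-FITC cleavage read as signal loss.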
TDP1 cell CPT: growth inhibition of DT40 Tdp1-/-;hTDP1 cells with camptothecin (screen for TDP1 inhibitors); chicken DT40 Tdp1-/-;hTDP1 cells + 20 nM CPT, ATP luminescence, 48 h; Potency, µM (top dose mostly 46.2 µM), inactives show at the highest dose activity change, negative = growth inhibition, actives largely listed as inhibitors; 420,000 tested, 12% active; AID 686979; note: potency is the fitted concentration of half-maximal effect; nearly all actives have a fitted effect of over 55% in size
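Chicken DT40 Tdp1-/- cells complemented with human TDP1, 400 cells/well, exposed to compounds plus 20 nM camptothecin for at least 48 h at 37 C; viability read as ATP content by CellTiter-Glo luminescence.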
Six1-Eya2 inh: Six1/Eya2 interaction inhibition. AlphaScreen GST-Six1/His-Eya2 binding, biochemical; active compounds read low. activity change, % (test concentration not listed). 360,000 tested, 0.56% active. AID 651725; in the data active = activity change below about -65%; inconclusive = mostly about -30% to -63%
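Compounds are tested against tagged Six1 and Eya2 proteins bridged by glutathione donor and nickel acceptor beads; after a one-hour incubation at 37 °C without light, AlphaScreen emission is recorded.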
Starred values were filed as active, the others as inactive; u = inconclusive; x = not tested or not shown; [ ] = remark or other dose. Sampled rows, rich in hits. Any-hit rate of the full collection: about 18%. Unless noted, calls come from the whole dose curve; as a rule, active = well fitted curve in the direction sought with a large enough effect; inconclusive = small, poorly fitted or top-dose-only effect, or another doubt; inactive = no such curve, though single readings can be large; an effect the other way counts as inactive or inconclusive. % is set by controls: 0 for no effect and ±100 for the full control effect.

SMILES | CtBP-E1A inh | DT40 TDP1 no CPT | IL1B secr inh | TDP1 inh | TDP1 cell CPT | Six1-Eya2 inh
Cc1ccc(CNC(=O)CO/N=C/c2ccc(C(C)(C)C)cc2)cc1 | -4 | u | -2 | -1% | u | 6
O=C(CCS(=O)(=O)c1ccc(Cl)cc1)Nc1nc(-c2ccncc2)cs1 | x | 13µM* | u | 3% | 16µM* | -2
COc1cc(N2Cc3ccccc3C2)ccc1C=O | -17 | u | 13 | x | 19% | -3
O=C(Nc1ccc(-c2cnco2)cc1)c1ccc(Cl)cc1 | x | -6% | u | 0% | 9% | -3
CC(C)C[C@H]1CN(CCCC[C@H]2CNC(=O)C(=O)N2CC2CCCCC2)C(=O)C(=O)N1CCC1CCCCC1 | 5 | -15% | 21 | x | 1% | 4
CCCc1nc(SCC(=O)Nc2ccc(N3CCOCC3)cc2)c2ccccc2n1 | -9 | 5.2µM* | 3 | 5% | u | -1
Brc1cccc[n+]1C/C=C/C[n+]1ccccc1Br | x | -18% | x | x | 0% | x
COc1ccc(CC(NC(C)=O)C(=O)NC2CCN(C(=O)Nc3ccccc3C)CC2)cc1OC (stereo not drawn) | 5 | 22% | 16 | x | -9% | 4
Cc1ccc(OCC(=O)Nc2ccc3nc(SCC(=O)N(C)c4ccccc4)sc3c2)cc1 | x | 15µM* | x | 5% | u | x
O=C(Nc1ccc2c(c1)OCCO2)C(c1ccnc2ccccc12)n1c(=O)c(-c2ccco2)nc2ccccc21 (stereo not drawn) | -9 | 15µM* | 5 | x | 7.3µM* | -6
O=C(NCCOc1ccccc1)C1CCC(=O)N(CCCN2CCCC2=O)C1 (stereo not drawn) | -1 | 0% | -7 | 3% | 3% | 12
CC(NC(=O)/C(C#N)=C/c1ccc(N2CCOCC2)cc1)c1ccccc1 (stereo not drawn) | 10 | 9.2µM* | u | 1% | 13µM* | 40
CCC(C)N(CC(=O)Nc1cccc(C)c1C)C(=O)CCl (stereo not drawn) | 0 | 2.3µM* | -110* | -3% | u | 1
CCOc1ccccc1-n1c(SCC(=O)NC2CCCC2)nnc1-c1ccoc1C | -2 | 14µM* | -10 | 0% | u | -7
COc1cccc2sc(NNC(=O)C3=COCCO3)nc12 | 8 | -7% | -9 | 8% | -6% | 7
Cn1c(=O)c2c(nc(CN3CCN(C(=O)c4ccco4)CC3)n2CCc2ccccc2)n(C)c1=O | -2 | u | 0 | -2% | -16% | -5
O=C(O)CSc1cc(C(=O)c2ccccc2O)cn2c(=O)c3c(-c4ccccc4)csc3nc12 | x | -22% | 15 | u | -18% | -15
CCc1ncc(CN2CCCC(C(=O)Nc3cccc(-c4ccc(F)cc4)c3)C2)cn1 (stereo not drawn) | -2 | 16µM* | -12 | 6% | 23µM* | -2
CCN(CC)c1ccc(NC(=O)c2cccn2-c2nnc(N3CCCCC3)s2)c(C)c1 | x | 5.8µM* | x | 5% | 5.2µM* | x
O=C(N/N=C/c1c[nH]c2ccccc12)c1cc(-c2ccccc2)n[nH]1 | -15 | -9% | -66* | 8% | 0% | -4
CNC(=S)N/N=C/c1cn(CCOc2ccc(OC)cc2)c2ccccc12 | -24 | 7.3µM* | -22 | 8% | 8.2µM* | -27
NC(=O)N/C=C1\CCCOC1=O | 1 | -30% | 0 | x | -5% | 8
O=C(NCCC1CCCCN1S(=O)(=O)c1ccccc1)C(=O)Nc1ccccc1 (stereo not drawn) | 1 | u | -16 | -4% | u | -20
